# Laboratory results as given in PubChem BioAssay (Tox21).
# Values without a mark were called inactive. Results filed as inconclusive are left out. A call without a number means that no potency is given here. Active and inactive are the calls of the source. Calls follow the shape of the full dose curve.
# Target: Acetylcholinesterase (Homo sapiens) (UniProt P22303)
# Assay: Acetylcholinesterase (AChE) small molecule antagonists: fluorescence cell-based qHTS assay (AID 1347398); also: nearly all actives have a fitted effect of over 50% in size
# Conditions: SH-SY5Y cells; Potency: AChE activity; outcome: AChE activity; series mostly up to 115 µM
# Summary of the method: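 SH-SY5Y, 2,000 cells/well, attached overnight; cmpd 30 min 37 C; acetylthiocholine/Thiolite Green cocktail 40 min RT; fluorescence Ex/Em 490/520 nm.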
# Acetylcholinesterase (Homo sapiens), sequence (P22303 whole entry, looked up): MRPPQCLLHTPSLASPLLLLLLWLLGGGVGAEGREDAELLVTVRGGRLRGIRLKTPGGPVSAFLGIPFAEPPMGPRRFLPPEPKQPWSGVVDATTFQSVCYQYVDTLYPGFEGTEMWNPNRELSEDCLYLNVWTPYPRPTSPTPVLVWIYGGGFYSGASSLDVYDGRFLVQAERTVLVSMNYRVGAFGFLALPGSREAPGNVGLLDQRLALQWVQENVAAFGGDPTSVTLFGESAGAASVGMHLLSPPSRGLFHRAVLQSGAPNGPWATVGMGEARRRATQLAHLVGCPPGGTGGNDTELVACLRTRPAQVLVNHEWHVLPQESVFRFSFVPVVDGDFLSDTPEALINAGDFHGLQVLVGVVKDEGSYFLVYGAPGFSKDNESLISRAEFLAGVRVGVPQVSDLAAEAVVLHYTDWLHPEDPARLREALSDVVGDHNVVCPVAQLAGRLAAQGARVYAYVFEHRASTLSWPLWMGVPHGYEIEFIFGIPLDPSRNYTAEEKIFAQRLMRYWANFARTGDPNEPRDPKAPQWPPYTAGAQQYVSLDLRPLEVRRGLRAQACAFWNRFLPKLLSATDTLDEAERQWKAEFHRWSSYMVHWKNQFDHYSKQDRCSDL
Structure (SMILES),Potency,"activity change, negative = inhibition"
Cc1ccc(Nc2c(F)cccc2Cl)c(CC(=O)O)c1,inactive,
CC(=O)C(=O)CC(C)C,inactive,
CCOC(=O)C1OC1c1ccccc1 (stereo not given),inactive,
Cc1cc(C)nc(NS(=O)(=O)c2ccc(N)cc2)n1,inactive,
Nc1ncnc2c1ncn2[C@@H]1O[C@H](COP(=O)(O)O)[C@@H](O)[C@H]1O,inactive,
OCC(CO)(CO)COCC(CO)(CO)CO,inactive,
NC(=S)NNC(N)=S,inactive,
Cc1cc(C)c(C)cc1C,inactive,
C[C@@H](C1=C(CCN(C)C)Cc2ccccc21)c1ccccn1,inactive,
CCCCCCCCCCCCc1ccccc1,inactive,
CCCCNc1ccccc1,inactive,
C[Si](C)(C)O[Si](C)(C)O[Si](C)(C)C,inactive,
OC[C@H]1O[C@H](O[C@H]2O[C@H](CO)[C@@H](O)[C@H](O)[C@H]2O)[C@H](O)[C@@H](O)[C@@H]1O,inactive,
CCCC1O[C@@H]2C[C@H]3[C@@H]4CCC5=CC(=O)C=C[C@]5(C)[C@H]4[C@@H](O)C[C@]3(C)[C@]2(C(=O)CO)O1 (stereo not given in full),inactive,
C=C(C)C1CCC(C)CC1O (stereo not given),inactive,
NS(=O)(=O)c1ccc(Cl)c(S(N)(=O)=O)c1,inactive,
CC1=NC(C)OC1C (stereo not given),inactive,
CC(O)COCC(C)O (stereo not given),inactive,
CN1Cc2cc(C(=O)N3CCC(C4CCNCC4)CC3)ccc2NC(CC(=O)O)C1=O (stereo not given),inactive,
COS(=O)(=O)C(F)(F)F,inactive,

Structure (SMILES),Potency,"activity change, negative = inhibition"
CCOC(=O)CC1(C)OCC(C)O1 (stereo not given),inactive,
CC1(C)[C@@H](O[C@H]2O[C@H](C(=O)O)[C@@H](O)[C@H](O)[C@H]2O[C@@H]2O[C@H](C(=O)O)[C@@H](O)[C@H](O)[C@H]2O)CC[C@]2(C)[C@H]3C(=O)C=C4[C@@H]5C[C@@](C)(C(=O)O)CC[C@]5(C)CC[C@@]4(C)[C@]3(C)CC[C@@H]12,inactive,
OCCN1C[C@H](O)[C@@H](O)[C@H](O)[C@H]1CO,inactive,
Cc1c[nH]c2ccccc12,inactive,
NNS(=O)(=O)c1ccc(Oc2ccc(S(=O)(=O)NN)cc2)cc1,inactive,
CCn1cc(C(=O)O)c(=O)c2cc(F)c(N3CCNC(C)C3)c(F)c21 (stereo not given),inactive,
CCCCCC(=O)OCC,inactive,
C=CCn1c(=O)n([C@@H]2O[C@H](CO)[C@@H](O)[C@H]2O)c2nc(N)[nH]c(=O)c21,inactive,
C1=Cc2ccccc2C1,inactive,
CCCCCCCCCCCCOCCOCCOCCOCCOCCOCCOCCOCCOCCO,inactive,
CCCCCCS,inactive,
NS(=O)(=O)c1cc2c(cc1Cl)CN(C1CCCCC1)C2=O,inactive,
CCOc1nc(F)cc2nc(S(=O)(=O)Nc3c(Cl)cccc3C(=O)OC)nn12,inactive,
c1ccc2sc(SSc3nc4ccccc4s3)nc2c1,,3.45% [at 23.8 µM]
ClCCOCCOCCCl,inactive,
CC(=O)Oc1ccc(C(=C2CCCCC2)c2ccc(OC(C)=O)cc2)cc1,inactive,
C/C=C/C(=O)N(CC)c1ccccc1C,inactive,
CCCCCCCCCCCCCCNCCO,inactive,
Nc1ccccc1S(=O)(=O)O,inactive,
CCCCc1nc2cccnc2n1Cc1ccc(-c2ccccc2-c2nnn[nH]2)cc1,inactive,

# Target: Acetylcholinesterase (Homo sapiens) (UniProt P22303)
# Assay: Acetylcholinesterase (AChE) small molecule antagonists: enzyme-based qHTS assay with human liver microsomes (AID 1347399); also: nearly all actives have a fitted effect of over 60% in size
# Conditions: Potency: qHTS inhibition; outcome: qHTS inhibition; series mostly up to 115 µM
# Summary of the method: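 Recombinant human AChE (50 mU/mL in the enzyme mix) and human liver microsomes (0.25 mg/mL final) were preincubated with compound and NADPH (0.25 mg/mL final) for 30 min at 37 C. Acetylthiocholine/DTNB was then added; thiocholine was read colorimetrically after 10 min at room temperature.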
Structure (SMILES),Potency,"activity change, negative = inhibition"
Cc1ccc(Nc2c(F)cccc2Cl)c(CC(=O)O)c1,inactive,
CC(=O)C(=O)CC(C)C,inactive,
CCOC(=O)C1OC1c1ccccc1 (stereo not given),inactive,
Cc1cc(C)nc(NS(=O)(=O)c2ccc(N)cc2)n1,inactive,
Nc1ncnc2c1ncn2[C@@H]1O[C@H](COP(=O)(O)O)[C@@H](O)[C@H]1O,inactive,
OCC(CO)(CO)COCC(CO)(CO)CO,inactive,
NC(=S)NNC(N)=S,inactive,
Cc1cc(C)c(C)cc1C,inactive,
C[C@@H](C1=C(CCN(C)C)Cc2ccccc21)c1ccccn1,inactive,
CCCCCCCCCCCCc1ccccc1,inactive,
CCCCNc1ccccc1,inactive,
C[Si](C)(C)O[Si](C)(C)O[Si](C)(C)C,inactive,
OC[C@H]1O[C@H](O[C@H]2O[C@H](CO)[C@@H](O)[C@H](O)[C@H]2O)[C@H](O)[C@@H](O)[C@@H]1O,inactive,
CCCC1O[C@@H]2C[C@H]3[C@@H]4CCC5=CC(=O)C=C[C@]5(C)[C@H]4[C@@H](O)C[C@]3(C)[C@]2(C(=O)CO)O1 (stereo not given in full),inactive,
C=C(C)C1CCC(C)CC1O (stereo not given),inactive,
NS(=O)(=O)c1ccc(Cl)c(S(N)(=O)=O)c1,inactive,
CC1=NC(C)OC1C (stereo not given),inactive,
CC(O)COCC(C)O (stereo not given),inactive,
CN1Cc2cc(C(=O)N3CCC(C4CCNCC4)CC3)ccc2NC(CC(=O)O)C1=O (stereo not given),inactive,
COS(=O)(=O)C(F)(F)F,inactive,

Structure (SMILES),Potency,"activity change, negative = inhibition"
CCOC(=O)CC1(C)OCC(C)O1 (stereo not given),inactive,
CC1(C)[C@@H](O[C@H]2O[C@H](C(=O)O)[C@@H](O)[C@H](O)[C@H]2O[C@@H]2O[C@H](C(=O)O)[C@@H](O)[C@H](O)[C@H]2O)CC[C@]2(C)[C@H]3C(=O)C=C4[C@@H]5C[C@@](C)(C(=O)O)CC[C@]5(C)CC[C@@]4(C)[C@]3(C)CC[C@@H]12,inactive,
OCCN1C[C@H](O)[C@@H](O)[C@H](O)[C@H]1CO,inactive,
Cc1c[nH]c2ccccc12,inactive,
NNS(=O)(=O)c1ccc(Oc2ccc(S(=O)(=O)NN)cc2)cc1,inactive,
CCn1cc(C(=O)O)c(=O)c2cc(F)c(N3CCNC(C)C3)c(F)c21 (stereo not given),inactive,
CCCCCC(=O)OCC,inactive,
C=CCn1c(=O)n([C@@H]2O[C@H](CO)[C@@H](O)[C@H]2O)c2nc(N)[nH]c(=O)c21,inactive,
C1=Cc2ccccc2C1,inactive,
CCCCCCCCCCCCOCCOCCOCCOCCOCCOCCOCCOCCOCCO,inactive,
CCCCCCS,inactive,
NS(=O)(=O)c1cc2c(cc1Cl)CN(C1CCCCC1)C2=O,inactive,
CCOc1nc(F)cc2nc(S(=O)(=O)Nc3c(Cl)cccc3C(=O)OC)nn12,inactive,
c1ccc2sc(SSc3nc4ccccc4s3)nc2c1,,-1.01% [at 23.6 µM]
ClCCOCCOCCCl,inactive,
CC(=O)Oc1ccc(C(=C2CCCCC2)c2ccc(OC(C)=O)cc2)cc1,inactive,
C/C=C/C(=O)N(CC)c1ccccc1C,inactive,
CCCCCCCCCCCCCCNCCO,inactive,
Nc1ccccc1S(=O)(=O)O,inactive,
CCCCc1nc2cccnc2n1Cc1ccc(-c2ccccc2-c2nnn[nH]2)cc1,inactive,
